# An excerpt weighted towards active compounds, which were near 2.4% of everything screened.
# ULK1 primary: blocks human autophagy kinase ULK1; 30,000 compounds, 1.9% hits; AlphaScreen Atg13 phosphorylation by ULK1, luminescence; inhibition, % at 5.96 µM; in the data active means inhibition above about 43%;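 further: 0% = median of compound wells and 100% = no enzyme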
# Target sequence (O75385 whole entry, looked up): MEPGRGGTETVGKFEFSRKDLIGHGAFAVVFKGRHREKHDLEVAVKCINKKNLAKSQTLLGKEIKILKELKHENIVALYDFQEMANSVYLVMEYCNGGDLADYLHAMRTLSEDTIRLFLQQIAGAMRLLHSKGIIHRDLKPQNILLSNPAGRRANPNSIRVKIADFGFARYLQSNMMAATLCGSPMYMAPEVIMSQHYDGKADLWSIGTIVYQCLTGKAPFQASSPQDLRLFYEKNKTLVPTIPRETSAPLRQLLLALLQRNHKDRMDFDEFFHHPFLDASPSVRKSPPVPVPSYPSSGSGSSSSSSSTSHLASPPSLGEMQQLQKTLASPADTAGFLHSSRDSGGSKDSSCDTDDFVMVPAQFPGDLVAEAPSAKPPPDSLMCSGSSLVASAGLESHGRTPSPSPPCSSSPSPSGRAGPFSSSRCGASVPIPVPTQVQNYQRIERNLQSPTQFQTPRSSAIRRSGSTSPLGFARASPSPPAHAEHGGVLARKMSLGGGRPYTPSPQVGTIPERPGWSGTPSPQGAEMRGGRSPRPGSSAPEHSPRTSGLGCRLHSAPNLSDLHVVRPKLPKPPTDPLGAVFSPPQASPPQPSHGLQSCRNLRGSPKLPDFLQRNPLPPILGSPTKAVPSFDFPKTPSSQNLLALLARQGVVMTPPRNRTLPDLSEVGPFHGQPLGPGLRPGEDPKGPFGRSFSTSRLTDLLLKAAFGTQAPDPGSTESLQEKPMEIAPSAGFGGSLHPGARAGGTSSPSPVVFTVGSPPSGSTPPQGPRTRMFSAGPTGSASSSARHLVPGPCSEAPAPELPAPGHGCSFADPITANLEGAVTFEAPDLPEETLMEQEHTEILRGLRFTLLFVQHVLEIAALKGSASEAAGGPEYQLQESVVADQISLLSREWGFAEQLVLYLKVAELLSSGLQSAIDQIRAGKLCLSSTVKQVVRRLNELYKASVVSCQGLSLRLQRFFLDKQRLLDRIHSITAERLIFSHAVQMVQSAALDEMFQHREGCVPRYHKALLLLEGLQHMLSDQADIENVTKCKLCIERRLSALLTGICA
# ASK1 primary: human ASK1 kinase inhibition, primary screen. Q99683. AlphaScreen MKK6 phosphorylation by ASK1, luminescence. inhibition, % at 7.44 µM. 22,000 compounds, 0.99% hits; in the data active means inhibition above about 35%;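 further: 0% = median of compound wells and 100% = no enzyme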
# TruHits interf: AlphaScreen optical interference dose response, ASK1 counter-screen; shares compounds with ASK1 primary; AlphaScreen TruHits beads, signal interference counterscreen; IC50, µM; 220 compounds, 20% hits; AID 1159604;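 active means IC50 of 10 µM or lower in the counterscreen; inactive means IC50 above 10 µM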;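 further: loss of AlphaScreen light from TruHits beads alone with no ASK1 enzyme present; potency of signal reduction so a low IC50 flags an assay artifact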
# * marks the source's active call; other numbers are inactive results; i = inactive; · = not tested or not shown.
SMILES,ULK1 primary,ASK1 primary,TruHits interf
CC(C)n1cnc2c(Nc3ccc(N4CCOCC4)cc3)nc(Nc3ccc(N4CCOCC4)cc3)nc21,32.1,20.8,·
CN1CCN(C(=O)c2ccc(-c3cccc(C(N)=O)c3)cc2)CC1,7.2,-3.1,·
CN(C)C(=O)c1ncccc1Nc1cc(Nc2ccc3c(c2)CC(=O)N3)ncc1C(F)(F)F,39.9,-10.6,·
Cc1ncn(-c2ccc(Nc3ncc4cccc(-c5ccccc5)c4n3)cc2)n1,12.1,-73.6,·
CC(C)N(CCNc1nc(Nc2ccc(N3CCOCC3)cc2)nc2c1ncn2CCN1CCCC1=O)C(C)C,2.7,-0.8,·
COc1ccc(CCNc2nc(Nc3cccc(N(C)C)c3)nc3cc(OC)c(OC)cc23)cc1,-8.9,61.1*,7.62*
Cc1cccc(CC(=O)Nc2cnn(-c3cccc(C(=O)NC4CCN(C(=O)OC(C)(C)C)CC4)c3)c2)c1,-4.8,3.7,·
COc1ccc(CCNc2nc(Nc3ccc(N4CCOCC4)cc3)nc3cc(OC)c(OC)cc23)cc1,3.8,52.8*,6.78*
Cc1noc(C)c1-c1cc(NCCCN2CCCC2=O)ncn1,-29.1,-23.7,·
COc1cc2nc(-c3c(C)noc3C)nc(Nc3ccc(NC(C)=O)cc3)c2cc1OC,-6.0,2.3,·
Oc1ccc(CCNc2cc(N3CCN(c4ccccn4)CC3)ncn2)cc1,-4.5,3.9,·
NC(=O)c1ccccc1Nc1cc(Oc2ccccc2F)ncc1C(F)(F)F,-8.3,0.8,·
CN(C)c1cccc(Nc2cc(Nc3ccccc3)ncn2)c1,-1.3,36.8*,>22.2
Cc1cc(NCCOc2ccccc2)nc(Nc2cccc(N(C)C)c2)n1,9.0,56.6*,6.04*
Cc1ncn(-c2ccc(Nc3ncc4cccc(-c5cnn(C)c5)c4n3)cc2)n1,24.7,-7.8,·
c1cnc2ccc(Nc3nc4ncnc(Nc5ccc6c(c5)OCO6)c4[nH]3)cc2c1,6.9,25.3,·
COc1cc2nc(Nc3ccc(N4CCOCC4)cc3)nc(NCCOc3ccccc3)c2cc1OC,-0.7,56.8*,5.83*
COc1cc(Nc2nc(-c3cccc(C(C)=O)c3)ncc2C)cc(OC)c1OC,24.5,7.0,·
CCOc1ccc(C(=O)NCc2nnnn2-c2ccc(F)cc2)cc1OCC,9.2,·,·
c1nc(Nc2ccc(N3CCOCC3)cc2)c2[nH]c(N3CCN(Cc4ccc5c(c4)OCO5)CC3)nc2n1,41.9,42.9*,>13.8
COc1ccc2oc(C)c(C(=O)Nc3ccc(C)cc3)c2c1,-4.1,·,·
CC(C)n1cnc2c(NC3CC3)nc(Nc3ccc(N4CCOCC4)cc3)nc21,19.8,-3.2,·
COc1ccc(CCNc2nc(Nc3ccc(N4CCOCC4)cc3)ncc2C)cc1,27.3,40.4*,>19.9
CC(C)n1c(-c2ccc(C(=O)NC3CC3)cc2)nc2c(NCCCN3CCCC3=O)ncnc21,-6.4,-4.5,·
CCNc1cc(C(=O)Nc2ccc(N3CCOCC3)cc2)ccn1,31.2,9.8,·
SMILES,ULK1 primary,ASK1 primary,TruHits interf
COc1cc(Nc2ncnc3c2nc(Nc2ccnn2C)n3C(C)C)cc(OC)c1OC,-3.7,-16.2,·
Oc1ccc(CCNc2ncnc3nc(N4CCN(Cc5ccc6c(c5)OCO6)CC4)[nH]c23)cc1,13.4,41.2*,i
O=C(NCc1ccccc1)c1ccnc(Nc2ccc3ncccc3c2)c1,2.9,-3.5,·
c1ccc(CN2CCC(Nc3nc(Nc4ncccn4)nc4nc[nH]c34)CC2)cc1,13.6,2.1,·
CC(C)n1cnc2c(NCc3cccnc3)nc(Nc3ccncc3)nc21,-6.5,-3.8,·
COc1ccc2c(c1)CC(C(=O)Nc1ccc(-c3cn[nH]c3)cc1OCCN(Cc1ccccc1)Cc1ccccc1)CO2 (stereo not drawn),12.1,41.3*,>19.2
COCCn1c(C)cc(O)c(C(c2ccc(Cl)cc2)N2CCN(c3ccc(F)cc3)CC2)c1=O (stereo not drawn),6.4,·,·
COc1cc(NC(=O)c2cccc(-n3cc(N(C)c4nnnn4-c4ccccc4)cn3)c2)ccc1N1CCOCC1,12.2,8.1,·
c1cn(-c2ccc(Nc3nc4ncnc(Nc5ccc6c(c5)OCO6)c4[nH]3)cc2)cn1,11.0,39.2*,>21.9
Cn1cc(-c2ccc3cnc(Nc4ccc(-n5cnc(C(C)(C)C)n5)cc4)nc3c2)cn1,10.2,-2.6,·
O=C(CCl)Nc1ccc2nsnc2c1,2.5,·,·
CCN(CC)C(=O)C1CCCN(c2nc3c(NCc4cccnc4)ncnc3n2C(C)C)C1 (stereo not drawn),-4.0,5.9,·
Cc1cc(NCCc2ccc(O)cc2)nc(Nc2cccc(N(C)C)c2)n1,-3.3,54.7*,8.99*
COc1ccc(CCNc2nc(Nc3ccc4ncccc4c3)ncc2C)cc1,32.1,-4.2,·
COc1ccc(CCNc2cc(N3CCC(N4CCOCC4)CC3)nc(N)n2)cc1,8.2,-10.6,·
COc1cc(Nc2cc(C)nc(Nc3cc(OC)c(OC)c(OC)c3)n2)cc(OC)c1OC,-25.0,-11.8,·
COc1cc2nc(Nc3ncccn3)nc(Nc3ccc(N4CCOCC4)cc3)c2cc1OC,-7.3,-0.7,·
NC(=O)c1ccccc1Nc1cc(NC(=O)Cc2ccc(F)c(F)c2)ncc1Cl,1.1,-3.4,·
Cc1cnc(Nc2ccc(N3CCOCC3)cc2)nc1NCc1ccccc1,16.5,37.4*,>20.2
